Unmarked numbers belong to inactive results. The source made the active and inactive calls. Calls follow the shape of the dose curve; as a rule, active = well fitted inhibition curve with a large enough effect; inconclusive = small, poorly fitted or top-dose-only effect; inactive = flat fitted curve, though single readings scatter.

The record followed here is PubChem BioAssay (NCATS).

This assay has as its target Luciferin 4-monooxygenase (Photinus pyralis) (UniProt P08659). Put plainly: Primary firefly luciferase (FLuc) qHTS assay for identification of artifact compounds. (AID 1845220). Also: nearly all actives have a fitted effect of over 60% in size. As to conditions: purified firefly luciferase, luminescence, 5 min; series mostly up to 54.1 µM; activity change, negative = inhibition: at the top concentration. From the text: PI: Alexander Tropsha Ph.D.
UNC Eshelman School of Pharmacy
University of North Carolina, Chapel Hill, North Carolina
Hits from high-throughput screening (HTS) of chemical libraries are often false positives due to their interference with the assay detection technology. In response to this problem, we generated the largest publicly available library of chemical liabilities and developed a free webtool to predict HTS artifacts, both of which are described herein. More specifically, we generated, curated, and integrated HTS datasets for thiol reactivity, redox activity, and luciferase (firefly and nano) activity. Using these curated datasets, we developed and validated several Quantitative Structure-Interference Relationship (QSIR) models to predict nuisance behavior. […] These models were employed for virtual profiling of the National Center for Advancing Translational Science's (NCATS) in-house library, and 256 compounds for each assay were selected for the experimental validation of nuisance behavior. The BA for these external predictions ranged from 58 to 78% for compounds within the applicability domains of the models. […] The models developed in this study, along with aggregation models previously developed by our group (SCAM Detective) were implemented in "Liability Predictor," an online tool which may be used as part of chemical library design or for triaging HTS hits. Both the models and the curated datasets are publicly available at https://liability.mml.unc.edu/.
SEQUENCE No. (e.g., 1, 2, 3, etc.); […] (e.g., Cells, Incubation, Reagent, etc.); VALUE; DESCRIPTION.
1; Reagent; 3 uL; Luciferase substrate mixture.
2; Compounds and control; 16 nL; Kalypsis pin tool (Wako USA) equipped with a 1536-well pin head.
4; Reagent; 1 uL; Luciferase enzyme.
6; Detection; Luminescence, ViewLux microplate reader.
NOTES (numbers refer to Sequence numbers above)
1. 3 uL of luciferase substrate mixture containing D-luciferin and ATP (final concentrations of 10 uM and 10 uM, respectively) in assay buffer (10 mM Mg-acetate, 0.01% Tween-20, 0.05% bovine serum albumin, 50 mM Tris acetate, pH 7.6) was dispensed into all wells of a 1536-well assay plate (solid-bottom white plate; Greiner Bio One, Monroe, NC).
2. A Wako Pin-tool (Wako Automation, Richmond, VA) was used to transfer 16 nL of compounds (consisting of 7-plates in qHTS format, final concentration range 18.3 nM to 114 uM) or control PTC124 (final concentration range 1.22 nM to 40 uM).
3. 15 min. incubation at room temperature protected from light.
4. 1 uL of luciferase enzyme (final concentration 10 nM, Photinus pyralis luciferase) or buffer was dispensed for a final assay volume of 4 uL.
5. Plates were centrifuged (121xg, 15 seconds) and incubated for 5 minutes.
6. Samples were read for luminescence on a ViewLux CCD imager (PerkinElmer). Data were normalized to no-enzyme (0% activity) and no-inhibitor (DMSO; 100%) controls and the resulting percent inhibition data were fitted to a 4-parameter Hill equation using NCATS in-house software.
Background: qHTS replaces the single test concentration by a dilution series.
For `CCCCCCn1c(=O)c(C(=O)Nc2ccc(C(=O)OCCC)cc2)c(O)c2ccccc21`, the activity change, negative = inhibition was 0.207% [at 11.6 µM].

With `CC(N)Cc1c[nH]c2ccccc12` (stereo not given), the “activity change, negative = inhibition” value was 1.15%.

In the case of `CC[C@H]1CN2CC[C@H]1C[C@@H]2[C@@H](O)c1ccnc2ccc(OC)cc12`, the molecule was called inactive.

With `C/C=C(\C)C(=O)O[C@H]1[C@H](OC(C)=O)[C@]2(CO)[C@H](O)[C@H](O)[C@]3(C)C(=CCC4[C@@]5(C)CC[C@H](O[C@@H]6O[C@H](C(=O)O)[C@@H](O)[C@H](O[C@@H]7OC[C@H](O)[C@H](O[C@@H]8OC[C@H](O)[C@H](O)[C@H]8O)[C@H]7O)[C@H]6O[C@@H]6O[C@H](CO)[C@@H](O)[C@H](O)[C@H]6O)C(C)(C)C5CC[C@]43C)[C@@H]2CC1(C)C` (stereo not given in full), the outcome was “inactive [at 11.6 µM]”.

For the molecule `CN1CCCC1CCOC(c1cc2nccc(C(=O)O)c2[nH]1)c1ccccc1Cl` (stereo not given), the “activity change, negative = inhibition” value is 0.833%.

Turning to `OCCCCC#Cc1cncc(OC[C@@H]2CCN2)c1`, the molecule was classed as inactive.

For the molecule `C=CC(C)(O)CC/C=C(\C)C(=O)O[C@H]1[C@H](O)[C@@H](CO)O[C@@H](OC(=O)[C@]23CCC(C)(C)CC2C2=CCC4[C@@]5(C)CC[C@H](O[C@@H]6O[C@H](CO[C@@H]7OC[C@H](O)[C@H](O)[C@H]7O[C@@H]7OC[C@@H](O)[C@H](O)[C@H]7O)[C@@H](O)[C@H](O)[C@H]6O)C(C)(C)C5CC[C@@]4(C)[C@]2(C)CC3)[C@@H]1OC1OC(C)C(O[C@@H]2OC[C@@H](O)[C@H](O[C@@H]3OC[C@@H](O)[C@H](O)[C@H]3O)[C@H]2O)C(O)C1O` (stereo not given in full), the outcome was “inactive [at 11.6 µM]”.

`COC1C(O)C(OC2CCC3(C=O)C(CCC4C3CCC3(C)C(C5=CC(=O)OC5)CCC43O)C2)OC(C)C1OC1OC(CO)C(O)C(O)C1O` (stereo not given): the “activity change, negative = inhibition” value is 4.21% [at 25.7 µM].

For the molecule `COC(=O)C12C(=O)C(C)(O)C(=O)C1(C)C(C)=CC1C34CCC(OC3=O)C(C)(CO)C4CCC12C` (stereo not given), the “activity change, negative = inhibition” value is 3.71% [at 25.7 µM].

Regarding `C=C(C)[C@H]1O[C@H]2CC[C@@]3(C)[C@@](O)(CC[C@H]4[C@@H]5OC(C)(C)[C@H]6C[C@@H]7C(=C)Cc8c(Cl)cc9[nH]c(c5c9c8[C@@]76O)[C@@]43C)[C@]23O[C@@H]3[C@H]1O`, the “outcome” value was “inactive [at 25.7 µM]”.

Consider `COC1CC(O[C@H]2CC[C@]3(C=O)C4CC[C@]5(C)[C@@H](C6=CC(=O)OC6)CC[C@]5(O)[C@@H]4CC[C@]3(O)C2)OC(C)C1O[C@@H]1O[C@H](CO)[C@@H](O)[C@H](O)[C@H]1O` (stereo not given in full), for which the “activity change, negative = inhibition” value is 1.89% [at 25.7 µM].

For `COC(=O)[C@@]12C(=O)C(C)C(=O)[C@]1(C)C(C)=C[C@H]1[C@]3(C=O)CC[C@H](OC(C)=O)C(C)(C)[C@H]3CC[C@@]12C` (stereo not given in full), the “activity change, negative = inhibition” value was 3.06% [at 25.7 µM].

Consider `CN1[C@H]2C[C@H](OC(=O)[C@H](CO)c3ccccc3)C[C@@H]1[C@@H](O)C2`, for which the molecule was called inactive.

For `CC[C@H]1CN2CC[C@H]1C[C@H]2[C@H](O)c1ccnc2ccc(OC)cc12`, the “activity change, negative = inhibition” value was 0.0031%.

`C[C@]12CC[C@@H](O)C[C@H]1CC[C@@H]1[C@@H]2CC[C@]2(C)C(=O)CC[C@@H]12`: the “activity change, negative = inhibition” value was 2.44%.

For `COC1CC(OC2CCC3(C)C(=CCC4C3CCC3(C)C(C(C)OC5OC(COC6OC(CO)C(O)C(O)C6O)C(O)C(O)C5O)CCC43O)C2)OC(C)C1OC1OC(C)C(O)C(OC)C1O` (stereo not given), the outcome was “inactive [at 11.6 µM]”.

For `CC(=O)OC1CC(O)C2(C)C(CC(OC(C)=O)C3(C)C2CCC2(C)C(c4ccoc4)C(=O)C4OC423)C1(C)C` (stereo not given), the “activity change, negative = inhibition” value was 3.41% [at 25.7 µM].

On to `CC(=O)OC12C(O)C(C)C3(O)C4C=C(C)C(=O)C4CC(CO)=CC3C1C2(C)C` (stereo not given), for which the “activity change, negative = inhibition” value is 1.84% [at 25.7 µM].

As for `CN1CCC[C@@H]1Cc1c[nH]c2ccc(Nc3ncccc3[N+](=O)[O-])cc12`, the call was inactive.

For the molecule `CCN1C[C@]2(COC)[C@H](O)C[C@H](OC)[C@]34[C@@H]5C[C@]6(O)[C@H](OC(=O)c7ccccc7)[C@@H]5[C@@](O)([C@H]([C@H](OC)[C@H]23)[C@@H]14)[C@@H](O)[C@@H]6OC`, the “activity change, negative = inhibition” value was 1.52%.

In the case of `CN1C(=O)c2ccccc2NC(=O)C1Cc1ccccc1` (stereo not given), the “activity change, negative = inhibition” value is 2.01%.

Turning to `COc1ccccc1CN[C@H]1C2CCN(CC2)[C@H]1C(c1ccccc1)c1ccccc1`, the call was inactive.

On to `COC1=CC(=O)O[C@@H](/C=C/c2ccccc2)C1`, for which the “activity change, negative = inhibition” value is 1.97%.

As to `COC1C(O)C(C)OC(OC2C(CO)O[C@@H](O[C@@H]3CC4CCC5C(CC[C@]6(C)[C@@H](C7=CC(=O)OC7)CC[C@]56O)[C@@]4(C)[C@H](O)C3)C(O)C2O)C1O` (stereo not given in full), the “activity change, negative = inhibition” value was 4.82% [at 25.7 µM].

With `CC(C)(C)c1cc(C(C)(C)C)c2c(c1)C(O)(C(F)(F)F)C(=O)O2` (stereo not given), the call was inactive.

Turning to `COc1cc2c(cc1OC)[C@@]13CCN4CC5=CCO[C@H]6CC(=O)N2[C@H]1[C@H]6[C@H]5C[C@H]43`, the “activity change, negative = inhibition” value is 1.99% [at 25.7 µM].

For the molecule `N#CC(OC1OC(COC2OC(CO)C(O)C(O)C2O)C(O)C(O)C1O)c1ccccc1` (stereo not given), the “activity change, negative = inhibition” value is 0.0532% [at 25.7 µM].

Turning to `CC1=CC2/C=C(\C)CCC(O)C3OC(C)(C)OC3CC(=O)OC23C(=O)NC(CC(C)C)C3C1C` (stereo not given), the “outcome” value is “inactive [at 25.7 µM]”.

`COC1=CC(=O)O[C@@H](CCc2ccccc2)C1`: the outcome was inactive.

On to `CCCN1CCO[C@H]2c3cc(O)ccc3OC[C@@H]21`, for which the outcome was inactive.

With `Cc1c(Cl)cccc1S(=O)(=O)Nc1nc(CC(=O)N2CCN(C)CC2)cs1`, the “activity change, negative = inhibition” value is 2.73%.

On to `CC(=O)OC1CC(O)C(C)(C)C2CC(OC(C)=O)C3(C)C(CCC4(C)C(c5ccoc5)C(=O)C5OC543)C12C` (stereo not given), for which the “outcome” value is “inactive [at 25.7 µM]”.

On to `CC1=C2C[C@H]3[C@@H](CC=C4C[C@@H](O)CC[C@@]43C)[C@@H]2CC[C@]12O[C@@H]1C[C@H](C)CN[C@H]1[C@H]2C`, for which the result was inactive.

In the case of `C1=C2CCCN[C@H]2[C@@H]2C[C@H]1[C@H]1CCCCN1C2`, the molecule was called inactive.

In the case of `C[C@H](NC(=O)Cc1cc(F)cc(F)c1)C(=O)N[C@@H]1N=C(c2ccccc2)c2ccccc2N(C)C1=O`, the “activity change, negative = inhibition” value is -8.98%.

Turning to `CC(C)=C1CC[C@]23CO[C@H](C2)[C@@](O)(C(=O)O)CCC13` (stereo not given in full), the “activity change, negative = inhibition” value was -3.97%.

`COCC1OC(=O)c2coc3c2C1(C)C1=C(C3=O)C2CCC(=O)C2(C)CC1O` (stereo not given): the molecule was classed as inactive.

As to `CC1=C2C(=O)C3[C@@H](CC=C4C[C@@H](O)CC[C@@]43C)[C@@H]2CC[C@]12O[C@@H]1C[C@H](C)CN[C@H]1[C@H]2C` (stereo not given in full), the “activity change, negative = inhibition” value was 1.17% [at 25.7 µM].

Consider `CC(=O)O[C@H]1C[C@@H](OC(C)=O)C(C)(C)C2C[C@@H](O)[C@]3(C)C(CC[C@@]4(C)[C@H](C5=CC(=O)OC5O)C[C@H]5O[C@]543)[C@]21C` (stereo not given in full), for which the “activity change, negative = inhibition” value was 1.47% [at 25.7 µM].

Consider `COC1CC(O[C@H]2CC[C@@]3(C)C(=CCC4C3C(O)[C@@H](O)[C@]3(C)[C@@H](C(C)=O)CC[C@]43O)C2)OC(C)C1OC1CC(OC)C(OC2OC(C)C(O)C(O)C2O)C(C)O1` (stereo not given in full), for which the outcome was “inactive [at 11.6 µM]”.
